Results with a measured potency or affinity are listed apart. The source made the active and inactive calls.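 How the source made its calls: active means cytotoxic compounds whose fitted half-maximal concentration is at most twice the top valid tested dose; inconclusive means flat curve showing 30 to 70% signal loss, or poor fit; inactive means the rest.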
Experiment: viability loss in A549 lung cells – cell-based, 24 h, CellTiter-Glo luminescence, cherry-picks, cytotoxicity control, dose response (AID 1053115)
Conditions: CellTiter-Glo ATP luminescence; series mostly up to 30 µM

Row | Compound | outcome
1 | C[C@H](O)C#Cc1ccc2c(c1)O[C@@H](CN(C)Cc1ccccc1)[C@H](C)CN([C@H](C)CO)S2(=O)=O | inactive
2 | C[C@@H]1CN([C@H](C)CO)C(=O)c2cccc(NC(=O)Nc3ccc(F)cc3)c2O[C@@H]1CN(C)S(=O)(=O)c1ccc(Cl)cc1 | inactive
3 | CN1c2ccc(C#Cc3cccnc3)cc2[C@@H]2[C@@H](CCN2C(=O)C2CCC2)[C@H]1CO | inactive
4 | C[C@@H]1CN([C@@H](C)CO)S(=O)(=O)c2ccc(C#C[C@@H](C)O)cc2O[C@@H]1CN(C)Cc1ccc(-c2ccccc2)cc1 | inactive
5 | C[C@H](O)C#Cc1ccc2c(c1)O[C@H](CN(C)Cc1ccc(-c3ccccc3)cc1)[C@H](C)CN([C@H](C)CO)S2(=O)=O | inactive
6 | CCCNC(=O)c1cc2c(c(-c3cccc(-c4cccc(F)c4)c3)n1)[C@H](CCO)N([S@@](=O)C(C)(C)C)C2 | inactive
7 | C[C@H](O)C#Cc1ccc2c(c1)O[C@@H](CN(C)Cc1ccccc1)[C@H](C)CN([C@@H](C)CO)S2(=O)=O | inactive
8 | C[C@@H]1CN([C@H](C)CO)S(=O)(=O)c2ccc(C#C[C@@H](C)O)cc2O[C@@H]1CN(C)Cc1ccc(-c2ccccc2)cc1 | inactive
9 | C[C@H](O)C#Cc1ccc2c(c1)O[C@H](CN(C)Cc1ccccc1)[C@H](C)CN([C@@H](C)CO)S2(=O)=O | inactive
10 | COc1ccccc1CN1CC[C@@H]2[C@@H](CO)Nc3ccc(-c4ccc(C(=O)N(C)C)cc4)cc3[C@@H]21 | inactive
11 | CN1c2ccc(C#Cc3cccnc3)cc2[C@H]2[C@H](CCN2C(=O)C2CCC2)[C@@H]1CO | inactive

Source: PubChem BioAssay AID1053115 (Broad Institute, 2014)
